Source: PubChem
Only some compounds are listed: those with a hit (about 3.7% of all), similar ones and a draw of the others.
BoNT-A LC inh2: inhibitors of Botulinum neurotoxin A light chain protease | 360,000 compounds, 0.17% hits | inhibition, % at 10 µM | multiplex microsphere protease substrate cleavage, flow cytometry; also: plate controls were buffer without enzyme for full effect and enzyme alone for no effect
Anthrax LF prot: blocks Bacillus anthracis lethal factor protease. multiplex microsphere protease cleavage assay, LF. 360,000 compounds, 0.12% hits. inhibition, % at 10 µM. AID 588501; also: plate controls were buffer without enzyme for full effect and enzyme alone for no effect
Target sequence (P15917 whole entry, looked up): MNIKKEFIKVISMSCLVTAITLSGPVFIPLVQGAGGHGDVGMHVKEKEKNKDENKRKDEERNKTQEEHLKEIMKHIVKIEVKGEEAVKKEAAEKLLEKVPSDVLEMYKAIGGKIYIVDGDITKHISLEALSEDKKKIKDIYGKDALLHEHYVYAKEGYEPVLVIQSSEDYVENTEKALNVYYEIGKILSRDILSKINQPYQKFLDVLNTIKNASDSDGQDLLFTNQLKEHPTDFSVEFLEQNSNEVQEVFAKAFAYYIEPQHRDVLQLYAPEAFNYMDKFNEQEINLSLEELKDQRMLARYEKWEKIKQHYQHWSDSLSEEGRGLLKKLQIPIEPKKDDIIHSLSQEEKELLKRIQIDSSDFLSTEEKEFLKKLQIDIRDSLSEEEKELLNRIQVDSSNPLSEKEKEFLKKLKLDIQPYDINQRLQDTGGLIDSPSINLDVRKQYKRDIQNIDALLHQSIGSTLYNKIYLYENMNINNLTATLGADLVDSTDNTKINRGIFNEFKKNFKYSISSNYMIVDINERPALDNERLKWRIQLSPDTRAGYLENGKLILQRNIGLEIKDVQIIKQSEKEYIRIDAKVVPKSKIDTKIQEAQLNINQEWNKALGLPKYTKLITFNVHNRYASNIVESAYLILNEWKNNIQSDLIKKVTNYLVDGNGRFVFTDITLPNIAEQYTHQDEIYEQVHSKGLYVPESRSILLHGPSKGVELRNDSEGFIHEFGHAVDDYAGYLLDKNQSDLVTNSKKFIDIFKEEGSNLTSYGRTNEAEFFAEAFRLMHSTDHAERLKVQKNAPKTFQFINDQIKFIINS
BJeLR lethal: kills HRASV12-expressing BJeLR cells | inhibition, % (test concentration not listed) | 300,000 compounds, 0.17% hits | BJeLR (HRASV12) viability, CellTiter-Glo ATP luminescence, 48 h; in the data active = inhibition above about 50%; inconclusive = no clear call, values can overlap the other calls
BoNT-F LC inh: BoNT F light chain protease inhibition; 360,000 compounds, 0.22% hits; Multiplex microsphere protease cleavage assay, flow cytometry; inhibition, % at 10 µM; in the data active = inhibition above about 35%, passing the limit was not always enough; inconclusive = no clear call, values can overlap the other calls; also: plate controls were buffer without enzyme for full effect and enzyme alone for no effect
Vc quorum ag: inducers of Vibrio cholerae quorum light production without autoinducers; 350,000 compounds, 0.16% hits; V. cholerae BH1578 lux reporter, luminescence, 6 h; AID 588436; activation, % at 18.7 µM; in the data active = activation mostly above about 9.7%, no sharp cut-off; inconclusive = no clear call, values can overlap the other calls; inactive = mostly below about 3.7%
Bead autofluor: counter-screen for toxin protease inhibitors: compound fluorescence; compound autofluorescence counterscreen, microsphere flow cytometry; stronger effect = higher value; 360,000 compounds, 3.1% hits; fluorescence intensity (no concentration beside the values); in the data active = fluorescence intensity above about 16000; inconclusive = no clear call, values can overlap the other calls
* = called active by the depositor. Rule as the data show it, unless noted: active = inhibition above about 30%; inconclusive = no clear call, values can overlap the other calls; inactive = below that.

Results for COc1ccc(S(=O)(=O)Nc2cccc(Cl)c2)cc1OC ?
BoNT-A LC inh2: -2; Anthrax LF prot: 1; BJeLR lethal: 4; BoNT-F LC inh: -4; Vc quorum ag: -11; Bead autofluor: 20245*

Results for CC(O)(c1ccccc1)c1nc(-c2ccncc2)cs1 (stereo not given) ?
BoNT-A LC inh2: 0; Anthrax LF prot: -1; BoNT-F LC inh: -5; Vc quorum ag: 0; Bead autofluor: 3524

Results for COc1ccc(CN(C)C(=O)[C@H]2O[C@@H](n3ccc(N)nc3=O)[C@H](O)[C@@H]2O)cc1OC ?
BoNT-A LC inh2: 0; Anthrax LF prot: -5; BoNT-F LC inh: 0; Bead autofluor: 6140

What do the screens show for `C(=N\Nc1nncc2ccccc12)/c1ccccn1`?
BoNT-A LC inh2: -1; Anthrax LF prot: -5; BJeLR lethal: 56*; BoNT-F LC inh: -5; Vc quorum ag: 0; Bead autofluor: 4339

Results for Cc1[nH]nc2c1C(c1ccco1)C(C#N)=C(N)O2 (stereo not given) ?
BoNT-A LC inh2: 0; Anthrax LF prot: 1; BJeLR lethal: -10; BoNT-F LC inh: -6; Vc quorum ag: 0; Bead autofluor: 1949

Results for COc1ccc(C(=O)N2CCCC(c3nc(-c4ccc(OC)c(OC)c4)no3)C2)c(OC)c1 (stereo not given) ?
BoNT-A LC inh2: 5; Anthrax LF prot: -9; BJeLR lethal: 11; BoNT-F LC inh: 5; Vc quorum ag: inactive; Bead autofluor: 20939*

What do the screens show for `O=C1Nc2cc(C(=O)N3CCN(c4ccccn4)CC3)ccc2S/C1=C\c1ccccc1`?
BoNT-A LC inh2: 0; Anthrax LF prot: 2; BJeLR lethal: 13; BoNT-F LC inh: 0; Vc quorum ag: 0; Bead autofluor: 5077

Results for Cc1cc(C(=O)OCC(=O)Nc2ccccc2C#N)c(C)o1 ?
BoNT-A LC inh2: inconclusive; Anthrax LF prot: inconclusive; BoNT-F LC inh: inconclusive; Vc quorum ag: 390*; Bead autofluor: inconclusive

Results for Cc1cc(C)c2nc(C(F)(F)F)c(C#N)c(N)c2c1 ?
BoNT-A LC inh2: 0; Anthrax LF prot: -3; BJeLR lethal: 15; BoNT-F LC inh: -1; Vc quorum ag: inactive; Bead autofluor: 3232

How did O=C(Cc1c(O)c2ccccc2[nH]c1=O)N(Cc1ccccc1)Cc1ccccc1 do in these assays?
BoNT-A LC inh2: 1; Anthrax LF prot: -3; BJeLR lethal: 16; BoNT-F LC inh: -2; Vc quorum ag: inactive; Bead autofluor: 22649*

Results for CC(C)(C)NC(=O)c1ccc2c(c1)N(CC(=O)N1CCN(c3ccc(F)cc3)CC1)C(=O)C(C)(C)O2 ?
BoNT-A LC inh2: 1; Anthrax LF prot: -2; BJeLR lethal: -11; BoNT-F LC inh: 4; Vc quorum ag: -6; Bead autofluor: 16213*

What do the screens show for `Cn1cc(-c2csc(C(O)c3ccccc3)n2)cn1` (stereo not given)?
BoNT-A LC inh2: 0; Anthrax LF prot: -6; BoNT-F LC inh: -3; Vc quorum ag: 0; Bead autofluor: 2849

How did COc1ccccc1-n1cc([C@@H]2C[C@H]3CN(c4ccccc4)C(=O)[C@]34CCCN24)cn1 do in these assays?
BoNT-A LC inh2: inconclusive; Anthrax LF prot: inconclusive; BJeLR lethal: 2; BoNT-F LC inh: inconclusive; Vc quorum ag: 0; Bead autofluor: 28945*

What do the screens show for `CN(C)CCCNc1c2ccccc2nc2ccccc12`?
BoNT-A LC inh2: 0; Anthrax LF prot: -2; BJeLR lethal: 69*; BoNT-F LC inh: 7; Vc quorum ag: 0; Bead autofluor: 3163

How did C[C@@H]1CN([C@H](C)CO)S(=O)(=O)c2ccc(C#Cc3cccc(F)c3)cc2O[C@@H]1CN(C)C(=O)CN1CCOCC1 do in these assays?
BoNT-A LC inh2: 0; Anthrax LF prot: -4; BoNT-F LC inh: -8; Vc quorum ag: inactive; Bead autofluor: 3407

How did CCc1nc2c(OCc3cc(Cl)cc(Cl)c3)cccn2c1N(C=O)Cc1ccccc1 do in these assays?
BoNT-A LC inh2: -1; Anthrax LF prot: -4; BoNT-F LC inh: 4; Vc quorum ag: -1; Bead autofluor: 4269

How did COc1cc2c3c(c1)/C(=C1/SC(NC(C)=O)=NC1=O)C(=O)N3C(C)(C)C=C2C do in these assays?
BoNT-A LC inh2: 0; Anthrax LF prot: -4; BJeLR lethal: -11; BoNT-F LC inh: 10; Vc quorum ag: 0; Bead autofluor: 4949

What do the screens show for `O=C(COc1ccc(F)cc1)Nc1ccc(-n2cnnn2)cc1`?
BoNT-A LC inh2: inconclusive; Anthrax LF prot: 1; BJeLR lethal: -1; BoNT-F LC inh: 1; Vc quorum ag: inactive; Bead autofluor: 20385*

Results for CCc1cccc(N=c2c([N+](=O)[O-])nn(-c3ccc(Cl)cc3)n2O)c1 ?
BoNT-A LC inh2: 1; Anthrax LF prot: -5; BJeLR lethal: 3; BoNT-F LC inh: -1; Vc quorum ag: inactive; Bead autofluor: 22799*

What do the screens show for `C=Cc1ccc(CC2(C)C(=O)Nc3ccc(Cl)cc32)cc1` (stereo not given)?
BoNT-A LC inh2: 0; Anthrax LF prot: -4; BoNT-F LC inh: -6; Vc quorum ag: inactive; Bead autofluor: 2932

How did CC1=Nn2c(nnc2-c2cc(-c3ccccc3)n[nH]2)SC1 do in these assays?
BoNT-A LC inh2: -1; Anthrax LF prot: -2; BJeLR lethal: -2; BoNT-F LC inh: -24; Vc quorum ag: -1; Bead autofluor: 4836

Results for CCOC(=O)c1c(NC(=S)Nc2ccc(Cl)cc2)sc2c1CCN(C)C2 ?
BoNT-A LC inh2: 46*; Anthrax LF prot: 34*; BoNT-F LC inh: 11; Vc quorum ag: 0; Bead autofluor: 15220

What do the screens show for `O=C1c2ccccc2C(c2nnnn2C2CCCCC2)N1CCc1ccc(O)cc1` (stereo not given)?
BoNT-A LC inh2: 0; Anthrax LF prot: -6; BoNT-F LC inh: -2; Bead autofluor: 6415

What do the screens show for `O=S(=O)(c1ccc(-c2nnc(SCc3ccccc3)o2)cc1)N1CCCC1`?
BoNT-A LC inh2: inconclusive; Anthrax LF prot: 2; BJeLR lethal: -8; BoNT-F LC inh: 3; Vc quorum ag: inactive; Bead autofluor: 19388*

How did COc1ccc(C(=O)Nn2c(SCC(=O)NC3CCCC3)nc3ccccc3c2=O)cc1 do in these assays?
BoNT-A LC inh2: 1; Anthrax LF prot: 1; BJeLR lethal: 4; BoNT-F LC inh: 5; Vc quorum ag: inactive; Bead autofluor: 21985*

What do the screens show for `COc1ccc(NC(=O)CN2CCN(CC(=O)Nc3ccccc3Cl)CC2)c(OC)c1`?
BoNT-A LC inh2: 4; Anthrax LF prot: -1; BJeLR lethal: -32; BoNT-F LC inh: 1; Vc quorum ag: inactive; Bead autofluor: 22552*

How did CCOc1ccc(NC(=O)C2CC=CCC2C(=O)O)cc1 (stereo not given) do in these assays?
BoNT-A LC inh2: 0; Anthrax LF prot: 0; BJeLR lethal: -3; BoNT-F LC inh: 0; Vc quorum ag: -3; Bead autofluor: 22332*

Results for CCNS(=O)(=O)c1ccc(NS(=O)(=O)c2cc(C)ccc2C)cc1 ?
BoNT-A LC inh2: 0; Anthrax LF prot: -2; BJeLR lethal: -10; BoNT-F LC inh: -6; Vc quorum ag: 2; Bead autofluor: 4756

Results for CCC(C)[C@H](N)C(=O)N[C@H]1CCC2C3CC=C4C[C@@H](O)CC[C@]4(C)C3CC[C@@]21C (stereo not given in full) ?
BoNT-A LC inh2: 1; Anthrax LF prot: -6; BoNT-F LC inh: -7; Vc quorum ag: inactive; Bead autofluor: 3898

What do the screens show for `CCc1nnc(NC(=O)CSc2nc(C)c3c(c2C#N)CCCC3)s1`?
BoNT-A LC inh2: 0; Anthrax LF prot: -1; BJeLR lethal: 4; BoNT-F LC inh: -5; Vc quorum ag: inactive; Bead autofluor: 10128
